The list is not random: actives were taken first. Their share in the collection is about 11%.
NIH3T3 tox – kills NIH 3T3 cells; Potency, µM (series often up to 96.7 µM), for the others: at the highest dose activity change, negative = cytotoxicity, hits mostly inhibitors; 94,000 tested, 4.3% active; NIH 3T3 viability, CellTiter-Glo ATP luminescence, 48-72 h; further: nearly all actives have a fitted effect of over 55% in size
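Cytotoxicity is measured as loss of cellular ATP: NIH 3T3 cells (400/well) are exposed to compound for 48 or 72 hr at 37 °C, then CellTiter-Glo luminescence is imaged after 10 min at room temperature.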
Luciferase inh – Photinus pyralis luciferase inhibition; P08659; 76,000 tested, 2.5% active; Potency, µM (highest dose often 115 µM), actives largely listed as inhibitors; AID 1347043; purified P. pyralis luciferase, luminescence, biochemical; further: nearly all actives have a fitted effect of over 65% in size
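Biochemical qHTS: compound (6-point titration) added to 10uM D-luciferin plus 10uM ATP in Tris acetate pH 7.5 buffer with Mg, Tween-20 and BSA, then purified enzyme at 10nM; light output imaged.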
HEK cytotox – kills HEK 293 cells; HEK 293 viability, ATP luminescence (CellTiter-Glo), 48-72 h; Potency, µM (doses to about 115 µM), without a hit: top-dose activity change, negative = cytotoxicity, usual class: inhibitors; 94,000 tested, 6.6% active; further: nearly all actives have a fitted effect of over 60% in size
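ATP-coupled CellTiter-Glo luminescence served as viability read-out, recorded 10 min after reagent addition at room temperature. HEK 293 cells, 250 cells/well, had been incubated with pintool-transferred compound for 48 or 72 hr at 37 degree Celsius.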
hNpr1 antagonist – human Npr1 receptor antagonism | AID 1347048 | Potency, µM (series often up to 46.3 µM), for the others: at the highest dose activity change, negative = inhibition, actives largely listed as inhibitors | 76,000 tested, 1.6% active | HEK293 hNpr1 GloSensor cGMP, ANP-stimulated luminescence; calls by dose curve; further: nearly all actives have a fitted effect of over 60% in size
Target sequence (P16066 whole entry, looked up): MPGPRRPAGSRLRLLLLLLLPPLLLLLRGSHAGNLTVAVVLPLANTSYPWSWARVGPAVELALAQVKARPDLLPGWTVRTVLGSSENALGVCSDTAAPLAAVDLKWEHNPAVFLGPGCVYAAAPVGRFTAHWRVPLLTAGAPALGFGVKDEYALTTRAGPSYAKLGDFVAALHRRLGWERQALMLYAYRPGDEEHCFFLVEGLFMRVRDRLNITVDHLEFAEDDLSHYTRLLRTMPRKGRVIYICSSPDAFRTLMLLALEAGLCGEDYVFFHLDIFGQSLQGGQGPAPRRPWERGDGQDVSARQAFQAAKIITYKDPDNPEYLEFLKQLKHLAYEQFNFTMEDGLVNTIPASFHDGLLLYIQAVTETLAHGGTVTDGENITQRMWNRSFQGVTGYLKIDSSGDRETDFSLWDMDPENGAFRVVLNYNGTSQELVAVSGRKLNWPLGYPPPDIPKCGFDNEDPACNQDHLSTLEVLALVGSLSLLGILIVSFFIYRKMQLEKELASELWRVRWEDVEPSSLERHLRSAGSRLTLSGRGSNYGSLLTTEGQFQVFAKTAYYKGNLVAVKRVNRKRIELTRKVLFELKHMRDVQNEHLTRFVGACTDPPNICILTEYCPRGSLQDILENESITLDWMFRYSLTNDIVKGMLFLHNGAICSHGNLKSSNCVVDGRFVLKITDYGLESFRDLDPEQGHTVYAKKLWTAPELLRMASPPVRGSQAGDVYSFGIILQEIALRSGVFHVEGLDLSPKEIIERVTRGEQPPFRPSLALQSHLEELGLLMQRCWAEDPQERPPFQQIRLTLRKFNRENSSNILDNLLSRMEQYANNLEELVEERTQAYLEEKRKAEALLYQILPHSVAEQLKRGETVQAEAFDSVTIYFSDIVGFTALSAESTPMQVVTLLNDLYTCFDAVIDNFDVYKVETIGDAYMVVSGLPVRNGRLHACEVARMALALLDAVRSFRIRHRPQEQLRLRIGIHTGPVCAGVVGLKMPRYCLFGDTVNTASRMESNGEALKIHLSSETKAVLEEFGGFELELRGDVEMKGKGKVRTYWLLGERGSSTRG
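HEK293 cells stably expressing human Npr1 and cGMP GloSensor pGS-40F, loaded 2 h with 2% GloSensor reagent, given compound 30 min at room temperature. Luminescence read before and 20 min after 0.1 nM hNppA.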
The depositor's hits bear a star; i = inactive; ? = inconclusive; . = not tested or not shown; ! = not confirmed by another sample; [ ] = dose if it differs, or a comment. Unless noted, the call rests on the fitted dose curve; in most records, active means well fitted curve in the direction sought with a large enough effect; inconclusive means small, poorly fitted or top-dose-only effect, or another doubt; inactive means no such curve, though single readings can be large; an effect the other way counts as inactive or inconclusive. On the % scale 0 is the no-effect control and ±100 the full control effect; potency means the concentration at half of the fitted maximal effect.

SMILES	NIH3T3 tox	Luciferase inh	HEK cytotox	hNpr1 antagonist
Cc1noc(C)c1-c1cc2c(cc(-c3ccccc3)n2C)c(-c2cccnc2)n1	?	i	?	-23.9%[70.6 µM]
COc1ccc(C(=O)N2CCOCC3(CN(Cc4cc(C)cc(F)c4)C3)C2)cc1OC	?	i	8.91µM*	-3.7%[70.6 µM]
O=C(CCc1ccc(O)cc1)N[C@H]1CC[C@H](Nc2nccc(-c3cccnc3)n2)C1	50.1µM*	i	39.8µM*	-11.8%
CNC(=O)c1cc(-c2ccc(CO)cc2)cc2c1OCCN2Cc1cccnc1	44.7µM*	i	-3.1%[172 µM]	10.2%[70.6 µM]
CN(C)C(=O)c1ccc(-c2cnc3[nH]cc(CC(=O)N4CCOCC4)c3c2)cc1	?	i	?	-1.9%[70.6 µM]
O=C(NCc1ccccc1)C1(c2ccc(Cl)cc2)CCOCC1	?	.	-24.8%[172 µM]	.
COc1cccc(CC(=O)N2CCN(c3cc(-c4ccc(Cl)cc4)[nH]n3)CC2)c1	?	i	?	?
CC1=C[C@@H](CNC(=O)c2ccnc(Cl)c2)[C@H](C(C)C)C[C@H]1Cc1nc2ccc(C)cc2[nH]1	17.8µM*	i	?	?
CCNC(=O)NC[C@@H]1C=C(C)[C@H](Cc2nnc(-c3cncn3C)o2)C[C@H]1C(C)C	?	i	-10.0%[172 µM]	2.4%[70.6 µM]
COc1cccc(C(CC(=O)NCCc2ccc(OC)c(OC)c2)c2c[nH]c3ccccc23)c1 (centres undefined)	?	i	44.7µM*	?
CN(C)CCN(C)C(=O)c1ccc(-c2ncc3cnc(-c4cccc(F)c4)cn23)cc1	44.7µM*	i	50.1µM*	-6.5%[70.6 µM]
Cc1nc(-c2ccc(Cl)cc2)n(Cc2ccccc2F)c(=O)c1CCO	?	i	44.7µM*	3.2%
CN(C)C(=O)CNC(=O)c1cccc(-c2ccsc2)c1	-23.2%[138 µM]	.	-23.3%[172 µM]	.
COc1cc(CN2CC[C@H](c3nc4ccccc4o3)C2)cc(OC)c1OC	?	i	70.8µM*	-22.9%[70.6 µM]
O=C1COc2ccc(-c3ccccc3)nc2CN1CCOc1ccccc1	44.7µM*	i	?	-27.2%[70.6 µM]
CCNc1ccnc(NC2CCCc3c2cnn3-c2ccc(C)c(C)c2)n1 (centres undefined)	28.2µM*	?	39.8µM*	2.8%
CCCCNC(=O)CCCN1C(=O)COc2ccc(C(C)(C)CC)cc21	?	i	44.7µM*	-0.9%
COC[C@@H]1CNC[C@H]1c1nc(C)no1	-6.8%	i	89.1µM*	-4.4%
O=C(Nc1ccsc1)N[C@H]1C[C@H]2C(=O)NC[C@@H](CCC(=O)N3CCCCC3)N2C1	-29.3%[138 µM]	i	-5.7%[172 µM]	-2.1%[70.6 µM]
Cc1ccc(C2=NC3(CCN(C(=O)c4ccsc4)CC3)ON2)cc1	-8.5%	39.8µM*	-16.2%	-11.7%
CCC1Oc2ccc(NC(=O)c3ccccc3OC)cc2CN(Cc2ccc(OC)cc2)C1=O (centres undefined)	?	i	?	-1.5%
COc1ccc2[nH]c3c(c2c1)CCN(C)C31CCN(C(=O)c2cc(C)nn2C)CC1	-19.4%	i	?	-4.3%
O=C(NC1CCCC1)C1Cn2cccc2C(=O)N1Cc1cccnc1 (centres undefined)	1.9%	i	i	6.6%
COCC(=O)N1CCC(N2C(=O)c3c(c(C)nn3-c3ccccc3)C2C)CC1 (centres undefined)	28.2µM*!	.	-20.2%	.
COc1ccccc1Nc1ccnc(N2CCCC(C(=O)NCCc3ccccc3)C2)n1 (centres undefined)	15.8µM*	.	?	.
SMILES	NIH3T3 tox	Luciferase inh	HEK cytotox	hNpr1 antagonist
COC(=O)[C@@H]1Cc2c([nH]c3ccccc23)[C@H]2C[C@@H](NCCO)C[C@@H](c3ccccc3)N21	31.6µM*	?	39.8µM*	-16.1%[70.6 µM]
Cc1cc(N2CCC(NCc3noc(C)n3)CC2)nc(-c2ccccc2O)n1	?	i	?	-1.5%
Cc1ccc(-c2ncc3c(n2)OCCN(c2ccccc2)C3=O)cc1F	?	?	?	7.08µM*
Cc1nn(-c2ccccc2)c2c1C(C)N(CC1CN(Cc3ccc(F)cc3)C1)C2=O (centres undefined)	35.5µM*	.	?	.
CCc1ccc(NC(=O)C2CCN(C(=O)c3ncn4c3COC(c3ccc(F)cc3)C4)CC2)cc1 (centres undefined)	i	?	-2.4%	1.8%
CN(Cc1ccccc1)C(=O)C1CCN(c2cc(C3CC(O)C3)ncn2)CC1 (centres undefined)	-38.5%	i	?	12.6µM*
CCOC(=O)C1CCN(C(=O)c2cc3c(n2C)CCN(Cc2ccccc2)C3)CC1	-24.1%	i	?	3.3%
Cc1cccc(-c2cccc(CN3CCC(NC(=O)c4ccc(Cl)cc4)CC3)c2)c1	-21.0%	.	-30.4%	.
CC(C)CNC(=O)Cc1ccc(N(Cc2ccccc2)C(=O)c2ccco2)cc1	?	i	?	-12.2%
O=C(Nc1ccc2c(c1)OCCO2)N1CCC(Cc2nc(-c3ccncc3)n[nH]2)C1 (centres undefined)	-29.2%	i	-12.1%	-1.9%
CN(C)c1ccc(CN2CCOC[C@H]2c2ncc(-c3ccncc3)[nH]2)cc1	1.4%[174 µM]	i	-24.1%[172 µM]	2.8%[70.6 µM]
O=C(NCCc1ccc(Cl)cc1)c1ccc2nnc(C3CCCC3)n2c1	35.5µM*	.	?	.
COc1ccc(NC(=O)N2CCCC(Cn3c(C4CC4)nc4cccnc43)C2)cc1Cl (centres undefined)	?	i	70.8µM*	-9.8%
c1ccc(CN2CCC[C@H]2c2nc(-c3ccnc(N4CCOCC4)c3)no2)nc1	35.5µM*	i	?	-5.9%[70.6 µM]
COc1cccc(-c2nnnn2[C@H]2CO[C@H]3[C@@H]2OC[C@@H]3NS(=O)(=O)c2ccccc2C#N)c1	-14.8%	i	-10.3%	1.9%
NCCCC(=O)N1CCC2(CC1)CN(C(=O)c1ccc(Cl)cc1)CCO2	31.6µM*	.	3.4%	.
Cc1cccc(N(C)C(=O)Cn2cccc2-c2nc(-c3ccccc3)no2)c1	?	?	70.8µM*	-2.0%
O=C1NC2(CCN(Cc3ccccc3)C2)COc2ccccc21 (centres undefined)	?	i	?	1.6%[70.6 µM]
COc1cccc(CN2CC[C@H](c3nc4ccccc4s3)C2)c1	?	25.1µM*	100µM*	-29.7%[70.6 µM]
CC(=O)N1CCN(C(=O)C2CCc3nnc(C4CCN([S+](=O)([O-])c5ccccc5Cl)CC4)n32)CC1 (centres undefined)	-11.0%	.	-11.8%	.
N#CC1CCN(C(=O)c2cc(-c3cccs3)c3cccn3n2)CC1	?	.	79.4µM*	.
CN1CCN(c2cc(=O)c3ccnc(-c4cccc(F)c4)c3o2)CC1	35.5µM*	i	-13.5%[172 µM]	-1.1%[70.6 µM]
COc1cccc(C(O)c2nc(C(=O)Nc3nc(C)cs3)c(C)o2)c1 (centres undefined)	?	?	?	17.8µM*
CCN1c2cc(C(=O)Nc3ccc(C(=O)OC)cc3)ccc2C(=O)N2CCCC21 (centres undefined)	-26.9%	i	?	0.0%
Cc1ccc(-n2cccc2CC(=O)NC2CCCC2)cc1	-19.1%	i	-18.5%	2.3%
Cc1ccnc(N2CCN(C3CCC4(CCNCC4)CC3)CC2)c1	?	i	44.7µM*	0.4%
O=[S+]([O-])(c1cccc(C(F)(F)F)c1)N1CCC2(CCN(Cc3cccs3)c3ccccc3O2)CC1	?	i	?	23.3%
COc1cccc(CN2CCOC3CCN(CCCc4ccccc4)CC3C2=O)c1 (centres undefined)	79.4µM*	i	?	-0.7%[70.6 µM]
